# From PubChem BioAssay
# Mito fusion act = mitochondrial division inhibition or fusion activation; actives 0.23% (n = 320,000); Potency, µM (top dose mostly 46.1 µM), for the others: top-dose growth rescue (activation), hits mostly activators; S. cerevisiae fusion-defective mutant growth rescue, CellTiterGlo 48 h; also: % of control where 0% means no effect; nearly all actives have a fitted effect of over 45% in size
#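 Read-out: ATP-based luminescence (CellTiterGlo, 10 min ambient) reporting growth of fusion-defective ts yeast after 48 hours at 37C on glycerol/ethanol YPEG medium in the presence of compound.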
# FUS yeast rescue = rescues growth of FUS-expressing yeast; S. cerevisiae FUS-expressing, growth rescue, OD600, 24 h; Potency, µM (titrated, usually from 76.6 µM), hits mostly activators; actives 0.24% (n = 390,000); AID 1347120;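 also: plate controls were DMSO vehicle for no effect and reference control for full effect; nearly all actives have a fitted effect of over 55% in size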
#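 Steps: raffinose overnight preculture; dilution to OD 0.005 in 2% galactose minimal medium; compound addition (concentration series); 24hr at 30C, 99% humidity; absorbance read at 600 nm.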
# aSyn rescue = inhibitors of alpha-synuclein toxicity in yeast. Potency, µM (doses to about 46.1 µM), for inactives: top-dose growth rescue (activation), usual class: activators. actives 0.14% (n = 370,000). Yeast expressing alpha-synuclein, growth rescue, BacTiter-Glo, 24 h. AID 652106; also: % of control where 0% means no effect; nearly all actives have a fitted effect of over 65% in size
#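 Rescue of yeast growth: cells expressing toxic alpha-synuclein, induced in galactose at OD600 0.02, incubated with compound 24 h at 30 C. ATP luminescence quantified growth; inhibitors of toxicity appear as activators.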
# Abeta rescue = compounds reversing amyloid beta toxicity in yeast; yeast expressing A-beta42, growth rescue, OD600, 48 h; response scale: 0% DMSO, 100% iron-clioquinol control; Potency, µM (highest dose often 46.1 µM), hits mostly activators; actives 0.063% (n = 410,000); AID 1347071; also: nearly all actives have a fitted effect of over 55% in size
#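 Yeast A-beta toxicity model in growth medium with pinned compounds, 48 h at 30 C; growth read as absorbance at 600 nm. Normalized to FeCl3/clioquinol equimolar mix (positive) and DMSO (negative).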
# TDP43 rescue = TDP-43 toxicity inhibition in yeast; TDP-43 expressing yeast growth rescue, BacTiter-Glo, 24 h; Potency, µM (top dose mostly 46.1 µM), without a hit: at the highest dose growth rescue (activation), most hits filed as activators; actives 1.8% (n = 410,000); AID 652104; also: % of control where 0% means no effect; nearly all actives have a fitted effect of over 50% in size
#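 Cell-based yeast growth screen: TDP-43 expression induced in galactose, inoculum OD600=0.02 after raffinose pregrowth to mid-log. Read-out BacTiter-Glo luminescence at 24 hr, 30 deg C; inhibition of toxicity seen as signal increase.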
# Active calls of the source: *; i = inactive; ? = inconclusive; . = no result given; [ ] = dose if it differs, or a comment. Shown are actives, neighbours in structure and some others; about 2.2% of the full set was active somewhere. Calls follow the shape of the dose curve; as a rule, active = well fitted curve in the direction sought with a large enough effect; inconclusive = small, poorly fitted or top-dose-only effect, or another doubt; inactive = no such curve, though single readings can be large; an effect the other way counts as inactive or inconclusive. Potency is read from the fitted curve at half-maximal effect.
SMILES,Mito fusion act,FUS yeast rescue,aSyn rescue,Abeta rescue,TDP43 rescue
CCOc1cc2c(cc1OCC)C(CC(=O)O)N(C(=O)Nc1ccccc1C(F)(F)F)CC2 (stereo not drawn),.,i,.,i,6%
Cc1cccc(C)c1NC(=O)C(c1ccc(C#N)cc1)n1c(=O)c(-c2cc3ccccc3[nH]2)nc2ccccc21 (stereo not drawn),.,i,29%,?,10µM*
CC(C)(C)c1ccc(C(=O)Nc2ccc(C(=O)OCc3cc(=O)n4ccsc4n3)cc2)cc1,.,i,.,i,14%
COc1cc2c(cc1OC)CN(C1CC(=O)N(c3c(C)cccc3C)C1=O)CC2 (stereo not drawn),-5%,i,10%,i,14µM*
N/C(=N\OC(=O)CC1CCCCC1)c1cccc([N+](=O)[O-])c1,2%,i,-12%,i,?
CCNc1c(N)c(=O)oc2ccccc12,2%,i,-1%,i,-5%
CCN(C(=O)c1cc2c(=O)n3ccccc3nc2s1)C1CCCCC1,23%,i,1%,i,18µM*
C#CCNC(=O)C[C@@H]1C(=O)N(CC=C)/C2=C/CCCCC[C@]21C(=O)OCC,.,i,.,.,.
CCc1cccc(NC(=O)c2cccc3c2C(=O)N(CC2CCCO2)C3)c1 (stereo not drawn),14%,i,-15%,i,18µM*
C#CCNC(=O)C[C@H]1C[C@@]2(C(=O)OC)C(=C[C@H](C(C)(C)C)O[C@@H]2C)N(Cc2ccc(Cl)cc2Cl)C1=O,.,18µM*,.,.,.
COc1ccc(/C(N)=N/OC(=O)c2cccs2)cc1OC,-3%,i,3%,i,22µM*
CCN(c1ccccc1)C(CNS(=O)(=O)c1ccccc1)c1ccccc1 (stereo not drawn),.,i,.,i,18µM*
O=S(=O)(NCC(c1cccs1)S(=O)(=O)c1ccccc1)c1ccc(F)cc1 (stereo not drawn),.,i,.,i,3.5µM*
CC(C)(C)c1ccc(C(=O)O/N=C(\N)c2ccccc2)cc1,-84%,i,-49%,i,3.2µM*
COC(=O)[C@]12CCCCC=C1N(CCC1=CCCCC1)C(=O)[C@H](CC(=O)NCc1ccccc1)C2,.,i,22%,i,35µM*
COc1cc(OC)c(C(=O)/C=C/c2ccccc2)c(O)c1O,-40%,i,7%,i,13µM*
C#CCN(C[C@H]1[C@H](OC(=O)NCc2ccco2)[C@H](OC(=O)NCc2ccco2)C[C@H]2C(=O)N(c3ccccc3)C(=O)[C@@H]12)S(=O)(=O)c1ccc(C)cc1,.,16µM*,0%,i,0%
Cc1nc2cccnc2n1-c1cccc(C(=O)NCc2cccc(Cl)c2)c1,.,i,.,i,9%
CS(=O)(=O)O/N=C1\CCCCC1c1ccc([N+](=O)[O-])cc1[N+](=O)[O-] (stereo not drawn),-4%,i,0%,i,-24%
CCCCCCCCCS(=O)(=O)N/N=C/c1cccc([N+](=O)[O-])c1,?,i,14%,i,-5%
Cc1cccc(-c2nc3ccccc3c3nncn23)c1,0%,i,1%,i,18µM*
Cc1ccc(CN2C(=O)C(Cc3ccccc3)Nc3ncnc(N4CCN(c5ccccc5)CC4)c32)cc1 (stereo not drawn),11µM*,25µM*,19%,i,-15%
Cc1cccc(-c2nnc3n2N=C(c2ccccc2Br)CS3)c1,-1%,i,7%,i,20µM*
CN1C(=O)c2ccc(NC(=O)C3CC3)cc2C1=O,3%,i,-5%,i,14%
CC(C)(C)n1nnnc1C(c1cccnc1)N1CCN(c2ccccn2)CC1 (stereo not drawn),-2%,i,10%,i,-5%
SMILES,Mito fusion act,FUS yeast rescue,aSyn rescue,Abeta rescue,TDP43 rescue
COc1ccc(Cn2c(C(=O)O)c(CNC3CCCCC3)c3ccc(C)cc32)cc1,.,i,.,i,13%
CC(C)(C)C(=O)C(Cc1ccccc1Cl)n1cncn1 (stereo not drawn),7%,i,30%,i,7.1µM*
COCCNc1nc(Oc2cccc(NC(C)=O)c2)c2sc(-c3ccccc3)cc2n1,.,i,4%,i,34%
O=C(c1cc(-c2ccccc2)nc2ccccc12)N1CCc2ccccc2C1,11%,.,-16%,i,25µM*
O=C(c1ccc(Cl)cc1)N1CCC(C(=O)N2CCCc3ccccc32)CC1,-2%,.,-2%,i,14µM*
C#CCOCCOCCOCCNc1nc(N2CCN(C(=O)CCCCCCCCCCNC(=O)[C@H]([C@@H](C)CC)n3cc(CCCCCN)nn3)CC2)nc(N2CCN(C(=O)CCCCCCCCCCNC(=O)[C@H]([C@@H](C)CC)n3cc(CCCCN=C(N)N)nn3)CC2)n1,-20%,.,.,.,.
COc1ccc(OCc2nn3c(-c4ccco4)nnc3s2)cc1,-3%,?,6%,i,?
COC(=O)C1=C(C(=O)OC)SC(=C2C(=S)C(C)(C)N(C(=O)C3CC3)c3ccccc32)S1,6%,i,25%,i,2.2µM*
CC(=O)Nc1ccc(C(=O)O)cc1,.,i,-3%,i,12%
CC(C)C(C(=O)Nc1ccccc1)N1C(=O)c2ccccc2C1=O (stereo not drawn),1%,i,8%,i,16µM*
CCCCCn1cc2c(c1-c1ccccc1Br)c(=O)n(C)c(=O)n2C,.,i,.,i,18µM*
c1coc(-c2nnc3sc(Cc4cccs4)nn23)c1,1%,10µM*,-4%,i,-6%
CC1(Cc2ccc(Cl)cc2)C(=O)Nc2c(Cl)cccc21 (stereo not drawn),.,i,5µM*,i,?
COc1ccccc1NC(=O)c1ccc(-c2ccc(Br)cc2)o1,1%,i,-3%,i,19%
O=C(c1cnn(-c2ccc(F)cc2)c1-n1cccc1)N1CCN(c2ccc(Cl)cc2)CC1,.,i,2%,i,0%
COc1ccc(-n2c(=O)c3ccccc3n(Cc3cccc(C)c3)c2=O)cc1,.,i,.,i,2%
COc1cccc(-c2cccc(-c3nc(C(=O)Nc4ccc(-c5ccccc5)cc4)cc4c3[C@H](CCO)N(S(=O)C(C)(C)C)C4)c2)c1 (stereo partly drawn),.,28µM*,-15%,i,0%
O=c1[nH]c(NCc2ccccc2)nc2c1CCC2,-7%,i,1%,i,?
CC(C)(C)OC(=O)N[C@@H](Cc1ccccc1)c1nnc(S(=O)(=O)Cc2ccccc2)o1,-17%,.,.,.,.
O=C(O)CC1CCC(=C(Cl)Cl)C1 (stereo not drawn),-1%,i,11µM*,i,-8%
CCOc1ccc(S(=O)(=O)NCCc2csc(-c3ccc(Cl)cc3)n2)cc1,.,?,.,i,22µM*
CC(C)(C)c1ccc(C(=O)N2CCC(NC(=O)c3ccccc3)CC2)cc1,35µM*,i,-6%,i,10%
COc1ccc(-c2cc(CNc3nc4cc(-c5ccccc5C)sc4c(=O)n3C)on2)cc1,.,i,22%,i,17%
